Source: the supplement of paper PMC8253809

The molecules below were run on DIPGX37 (H3.3 K27M diffuse intrinsic pontine glioma line) (assay: growth inhibition (% activity, log2 RLU normalised to DMSO / staurosporine); higher = more growth inhibition). Conditions: 33 µM.
Outline: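 Approved drugs were tested in triplicate at a single final concentration of about 33 μM for 7 days at 37 °C, 5% CO2, on pHGG cell lines and H9-derived neural stem cells. Readout was CellTiter-Glo luminescence, log2-transformed and scaled per plate to % activity between solvent and positive control wells. The median over replicates gives the growth-inhibition value.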

| Compound | growth inhibition [%] |
| --- | --- |
| C[N+](C)(C)CCCCCCCCCC[N+](C)(C)C | -0.577 |
| CC(=O)O[C@H]1C[C@@H]2CC[C@@H]3[C@H](CC[C@@]4(C)[C@H]3C[C@H]([N+]3(C)CCCCC3)[C@@H]4OC(C)=O)[C@@]2(C)C[C@@H]1[N+]1(C)CCCCC1 | 0.743 |
| CN(C)C(=O)Oc1ccc[n+](C)c1 | -1.26 |
| CN1c2ccccc2C(NCCCCCCC(=O)O)c2ccc(Cl)cc2S1(=O)=O (stereo not drawn) | -3.13 |
| O=c1[nH]c2ccccc2n1CCCN1CCC(n2c(=O)[nH]c3cc(Cl)ccc32)CC1 | -0.863 |
| C[N+]1(C)CCCC(OC(=O)C(O)(c2ccccc2)c2ccccc2)C1 (stereo not drawn) | 0.259 |
| CNC1CC(N)C(O)C(OC2OC(CO)C(O)C3OC4(OC(C(N)CO)C(O)C(O)C4O)OC23)C1O (stereo not drawn) | 1.71 |
| CN1C(=O)CCS(=O)(=O)C1c1ccc(Cl)cc1 (stereo not drawn) | 0.814 |
| CN(C)C(=O)Oc1cccc([N+](C)(C)C)c1 | 0.574 |
| CCC1=C[C@H]2CN3CCc4c([nH]c5ccccc45)[C@](C(=O)OC)(C2)[C@H]13 | -1.56 |
| NCC(O)c1ccc(O)cc1 (stereo not drawn) | 1.17 |
| CCCN1C[C@H](CSC)C[C@@H]2c3cccc4[nH]cc(c34)C[C@H]21 | -1.76 |
| CN1C(=O)COc2c(C(=O)NC3CN4CCC3CC4)cc(Cl)cc21 (stereo not drawn) | 3.22 |
| Cn1c(CCCC(=O)O)nc2cc(N(CCCl)CCCl)ccc21 | 2.76 |
| CC(=O)OC12COC1CC(O)C1(C)C(=O)C(O)C3=C(C)C(O)CC(O)(C(OC(=O)c4ccccc4)C21)C3(C)C (stereo not drawn) | 3.33 |
| CC(=O)OC1CN2CCC1CC2 (stereo not drawn) | 1.16 |
| CC[C@@]1(O)C(=O)OCc2c1cc1n(c2=O)Cc2cc3ccccc3nc2-1 | -1.33 |
| C/C=C(\C)C(=O)N[C@@H](c1ccccc1)[C@@H](O)C(=O)O[C@H]1C[C@@]2(O)[C@@H](OC(=O)c3ccccc3)[C@@H]3[C@]4(OC(C)=O)CO[C@@H]4C[C@H](O)[C@@]3(C)C(=O)[C@H](OC(C)=O)C(=C1C)C2(C)C | 8.35 |
| CCOC(=O)c1cncn1[C@H](C)c1ccccc1 | 2.21 |

| Compound | growth inhibition [%] |
| --- | --- |
| O=C(O[C@H]1C[C@H]2CC[C@@H](C1)[N+]21CCCC1)C(O)(c1ccccc1)c1ccccc1 | -1.91 |
| NCCc1c[nH]c2ccc(O)cc12 | 0.315 |
| CCC1(c2ccc(N)cc2)CCC(=O)NC1=O (stereo not drawn) | 0.792 |
| N.N.[Cl][Pt][Cl] | 0.384 |
| C[N+]1(C)[C@@H]2C[C@@H](OC(=O)[C@H](CO)c3ccccc3)C[C@H]1[C@@H]1O[C@@H]12 | 1.29 |
| CN1C2CC(O)CC1C1OC12 (stereo not drawn) | -0.452 |
| C=CC[C@]1(O)CC[C@H]2[C@@H]3CCC4=CC(=O)CCC4=C3C=C[C@@]21C | 1.67 |
| CCC(COC(=O)c1cc(OC)c(OC)c(OC)c1)(c1ccccc1)N(C)C (stereo not drawn) | -5.85 |
| CCCCCCCCCCCCCCCC[n+]1ccccc1 | 58.4 |
| CC[C@@H](C(N)=O)N1CCCC1=O | -1.57 |
| Cc1cc(O)ccc1Cl | 0.714 |
| OC(c1ccccc1)(c1ccccc1)C1CCNCC1 | -0.7 |
| Cc1cccc(C)c1NC1=NCCCS1 | -1.28 |
| COc1ccc(C(=O)N2CCCC2=O)cc1 | 0.424 |
| N[C@@H]1C[C@H]1c1ccccc1.N[C@H]1C[C@@H]1c1ccccc1 | 3.63 |
| COC(=O)C1=CCCN(C)C1 | 4.11 |
| C=CCN.ClCC1CO1 (stereo not drawn) | -1.75 |
| O=P1(NCCCl)OCCCN1CCCl (stereo not drawn) | -0.766 |
| CN(C)C1C(=O)C(C(N)=O)=C(O)C2(O)C(=O)C3=C(O)c4c(O)cccc4C(C)(O)C3CC12 (stereo not drawn) | -2.75 |
